Screening results from PubChem BioAssay.
This is a sample that favours compounds with a hit; in the whole collection about 0.92% have one here.
RECQ1 inh-1: inhibitors of human RECQ1 DNA helicase; RECQ1 DNA unwinding, red fluorescence kinetic read; AID 2549; Potency, µM (highest dose often 57.3 µM), without a hit: top-dose activity, negative = inhibition, hits mostly inhibitors; hit rate 0.54% among 240,000;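 further: plate controls were vehicle for no effect and no enzyme for full effect; nearly all actives have a fitted effect of over 30% in size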
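RECQ1T1 50 nM; forked duplex (20 bp + 30-nt ss tails) 200 nM, ATP 2 mM final; pH 8.0, 2 mM MgCl2, 2.5 ug/ml poly(dI-dC); 15 min compound preincubation; discontinuous kinetic read over 2 h at RT.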
L3MBTL1 inh: L3MBTL1 (human) inhibition; Q9Y468; AlphaScreen L3MBTL1–H3K9me1 peptide binding; Potency, µM (highest dose often 57.1 µM), for the others: top-dose activity, negative = inhibition, usual class: inhibitors; hit rate 0.66% among 230,000; AID 485360; further: nearly all actives have a fitted effect of over 60% in size
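Read-out is AlphaScreen signal from streptavidin donor and nickel chelate acceptor beads (10 ug/mL final each) bridging L3MBTL1 (50 nM) and biotinylated K9-monomethylated H3(1-15) peptide (75 nM), after 30 min compound exposure at room temperature.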
BLM inh: blocks DNA unwinding by human BLM helicase | Potency, µM (doses to about 56.1 µM), inactives show at the top dose activity change, negative = inhibition, usual class: inhibitors | recombinant BLM DNA unwinding, fluorescence dequenching | hit rate 0.2% among 350,000;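 further: plate controls were vehicle for no effect and no enzyme for full effect; nearly all actives have a fitted effect of over 35% in size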
Target sequence (P54132 whole entry, looked up): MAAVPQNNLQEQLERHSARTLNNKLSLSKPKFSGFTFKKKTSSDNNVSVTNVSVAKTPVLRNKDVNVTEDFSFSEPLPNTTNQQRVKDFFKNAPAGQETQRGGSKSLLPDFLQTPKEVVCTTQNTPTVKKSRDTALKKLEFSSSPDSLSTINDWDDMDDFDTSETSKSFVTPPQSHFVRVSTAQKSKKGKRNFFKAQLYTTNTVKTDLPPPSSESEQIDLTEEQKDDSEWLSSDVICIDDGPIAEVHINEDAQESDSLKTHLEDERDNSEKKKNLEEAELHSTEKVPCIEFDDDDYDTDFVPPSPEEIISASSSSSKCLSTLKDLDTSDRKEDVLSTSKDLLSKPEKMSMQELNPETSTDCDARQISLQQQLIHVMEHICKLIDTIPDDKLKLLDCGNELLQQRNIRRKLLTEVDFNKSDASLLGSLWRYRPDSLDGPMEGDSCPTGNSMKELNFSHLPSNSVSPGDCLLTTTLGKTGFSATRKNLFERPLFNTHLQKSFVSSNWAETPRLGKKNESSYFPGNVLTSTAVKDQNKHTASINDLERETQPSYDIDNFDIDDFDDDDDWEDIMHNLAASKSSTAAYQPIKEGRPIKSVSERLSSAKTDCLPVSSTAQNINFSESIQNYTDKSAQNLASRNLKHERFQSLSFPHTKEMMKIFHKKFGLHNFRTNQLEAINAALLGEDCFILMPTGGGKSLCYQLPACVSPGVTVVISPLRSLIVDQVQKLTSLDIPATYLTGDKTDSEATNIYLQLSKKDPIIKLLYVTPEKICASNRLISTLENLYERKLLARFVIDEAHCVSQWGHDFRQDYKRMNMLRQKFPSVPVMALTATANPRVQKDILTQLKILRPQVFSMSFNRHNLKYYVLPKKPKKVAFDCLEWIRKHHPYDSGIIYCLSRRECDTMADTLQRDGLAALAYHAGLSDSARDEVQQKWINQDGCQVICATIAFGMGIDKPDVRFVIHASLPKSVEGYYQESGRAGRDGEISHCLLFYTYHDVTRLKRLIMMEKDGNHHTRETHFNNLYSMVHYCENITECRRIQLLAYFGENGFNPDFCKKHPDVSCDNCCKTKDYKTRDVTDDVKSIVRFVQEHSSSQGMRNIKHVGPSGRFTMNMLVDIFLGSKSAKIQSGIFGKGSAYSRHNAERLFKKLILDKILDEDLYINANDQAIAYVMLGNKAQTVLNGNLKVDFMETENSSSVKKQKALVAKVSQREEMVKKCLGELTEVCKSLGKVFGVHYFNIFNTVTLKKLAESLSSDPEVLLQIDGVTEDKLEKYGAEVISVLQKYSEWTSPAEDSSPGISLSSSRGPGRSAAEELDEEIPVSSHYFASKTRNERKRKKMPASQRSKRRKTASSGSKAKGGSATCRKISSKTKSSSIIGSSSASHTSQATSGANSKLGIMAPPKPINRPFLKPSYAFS
WRN helicase inh: blocks human WRN helicase. WRN helicase unwinding, fluorescent forked duplex, kinetic. Potency, µM (series often up to 114 µM), for inactives: at the highest dose activity change, negative = inhibition, actives largely listed as inhibitors. hit rate 0.46% among 360,000. AID 651768; further: nearly all actives have a fitted effect of over 55% in size
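Enzyme (20 nM final) and test compound sit together 15 min at room temperature before substrate addition. Substrate is a single-forked duplex oligonucleotide (100 nM) labelled with fluorophore and quencher, with 2 mM ATP; helicase unwinding raises red fluorescence, read kinetically.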
APE1 inh: APE1 (human) endonuclease inhibition | P27695 | recombinant APE1, TAMRA/BHQ-2 abasic DNA cleavage fluorescence | Potency, µM (series often up to 65.8 µM), for the others: top-dose activity change, negative = inhibition, usual class: inhibitors | hit rate 0.35% among 350,000;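 further: plate controls were vehicle for no effect and reference inhibitor for full effect; nearly all actives have a fitted effect of over 55% in size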
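Compound pre-exposure to 0.75 nM APE1, 15 min at ambient temperature. Reaction initiated with 50 nM TAMRA/BHQ-2 THF substrate, read immediately in kinetic mode, 525 nm excitation, 598 nm emission.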
RECQ1 inh conf: confirmation of human RECQ1 helicase inhibitors. shares compounds with RECQ1 inh-1. RECQ1 helicase DNA unwinding, fluorescence. Potency, µM (series often up to 229 µM), for inactives: top-dose activity change, negative = inhibition, actives largely listed as inhibitors. hit rate 28% among 610; further: nearly all actives have a fitted effect of over 45% in size
RECQ1 ADP FP: displaces ADP in a fluorescence polarization counter-screen for RECQ1 hits | shares compounds with RECQ1 inh-1 | ADP fluorescence polarization displacement counterscreen | Potency, µM (series often up to 228 µM), for inactives: at the top dose activity change, negative = inhibition, actives largely listed as inhibitors | hit rate 27% among 530 | AID 2711; further: nearly all actives have a fitted effect of over 45% in size
RECQ1 inh-2: RECQ1 helicase inhibition confirmed, round 2; shares compounds with RECQ1 inh-1; hit rate 15% among 1,100; Potency, µM (top dose mostly 119 µM), for inactives: at the highest dose activity, negative = inhibition, most hits filed as inhibitors; AID 504841; recombinant RECQ1 DNA unwinding, red fluorescence; further: nearly all actives have a fitted effect of over 50% in size
Numbers without * were called inactive; i = inactive; ? = inconclusive; . = not tested or not shown; [ ] = remark or other dose. The call rests on the fitted dose curve; in most records, active means well fitted curve in the direction sought with a large enough effect; inconclusive means small, poorly fitted or top-dose-only effect, or another doubt; inactive means no such curve, though single readings can be large; an effect the other way counts as inactive or inconclusive. Unless noted, on the % scale 0 is the no-effect control and ±100 the full control effect; potency means the concentration at half of the fitted maximal effect.

SMILES | RECQ1 inh-1 | L3MBTL1 inh | BLM inh | WRN helicase inh | APE1 inh | RECQ1 inh-2 | others
CCCCn1cnc2c(Sc3c([N+](=O)[O-])ncn3C)nc(N)nc21 | . | . | . | 1% | . | .
COC(=O)C[C@](O)(CCCC(C)(C)O)C(=O)O[C@@H]1C(OC)=CC23CCCN2CCc2cc4c(cc2[C@H]13)OCO4 (stereo partly specified) | . | . | . | . | -6% | .
COC(=O)C1=C(C)N(C)C(=S)N(C)C1c1cccc(Br)c1 (stereo unspecified) | ? | -12%[11.4 µM] | -9% | 0% | -3% | -15%
O=C1OC(=O)c2c(Cl)c(Cl)c(Cl)c(Cl)c21 | -1% | . | . | . | -3% | .
O=C(O)C1Sc2[nH]c(=O)sc2C2c3cc(Cl)ccc3OC(=O)C12 (stereo unspecified) | -3% | -12% | 2% | -34% | 2% | .
O=C(Nc1ccc(S(=O)(=O)N2CCCCC2)cc1)c1ccc(CN2CCc3ccccc3C2)cc1 | ? | -12% | -11% | -4% | -7% | -14%
O=C(N=C1SCC(=O)N1c1ccccc1Cl)c1ccco1 | 18µM* | -18% | -3% | -8% | -5% | ? | RECQ1 inh conf=14%[114 µM];RECQ1 ADP FP=132%[91.9 µM]
COCCn1c(=O)[nH]c2cc(C(=O)N3CCN(c4ccccc4F)CC3)ccc2c1=O | . | . | 1% | 8% | 13% | .
COC(=O)CCCC1=CC2=C(c3ccccc3)C(=O)C(C)(OC(=O)C3CCCC3)C(=O)C2=CO1 (stereo unspecified) | -7% | . | -4% | . | -4% | .
CCOC(=O)c1cc(-c2ccccc2)sc1NC(=O)CN1C(=O)NC(CC)(c2ccc(F)cc2)C1=O (stereo unspecified) | 32µM* | . | -8% | -1% | 1% | -21%
Cc1cccc(NC(=O)C(Cc2ccccc2)NS(=O)(=O)c2ccc3c(c2)c(=O)n(C)c(=O)n3C)c1 (stereo unspecified) | . | . | -2% | . | . | .
CC(C)Oc1ccc(CN2CCc3nc(Nc4ccc5c(c4)OCCO5)ncc3C2)cc1 | . | . | -14% | . | . | .
O=C(O)c1cc(-c2ccc(/C=N/N3C(=O)C4C5C=CC(CC5)C4C3=O)o2)ccc1Cl (stereo unspecified) | i | -15% | -3% | -3% | -4% | .
N#CC1=C(N)n2c(s/c(=C\c3ccco3)c2=O)=C(C#N)C1c1ccco1 (stereo unspecified) | 8.9µM* | 25µM* | -6% | 40µM* | 7.1µM* | -31%
CC(C)NS(=O)(=O)c1ccc(OCC(=O)N2CCN(c3ccccc3F)CC2)cc1 | . | . | 0% | . | . | .
COc1cc(/C=C2\SC(=S)N(c3cccnc3)C2=O)ccc1O | 13% | . | 0% | ? | -6% | .
COc1ccc(C)cc1S(=O)(=O)Nc1ccncc1 | 20µM* | 10% | -6% | 0% | 24% | -7%
O=C1c2ccccc2C(=O)c2c(NCc3cccnc3)cccc21 | -14% | -21% | -16% | -20% | 1% | .
CN(C)c1ccc(/C=C2\SC(=S)N(Nc3ncc(C(F)(F)F)cc3Cl)C2=O)cc1 | 10µM* | -11% | -11% | 50µM* | -1% | . | RECQ1 inh conf=7.9µM*;RECQ1 ADP FP=14%[91.9 µM]
CC(=O)OCCNc1nc(-c2ccccc2)nc2ccccc12 | ? | 0% | 1% | 4% | 10% | -9%
O=C(/C=C/c1ccc(I)cc1)c1ccc(B(O)O)cc1 | -22% | . | -16% | . | -6% | .
CCOc1ccc(C(=O)Nc2cccc(-c3cc4ccccc4oc3=O)c2)cc1[N+](=O)[O-] | 25µM* | 6% | -10% | 8%[57.1 µM] | -11% | ?
CC(C)NS(=O)(=O)c1ccc(NC(=S)NC(=O)c2ccc(-c3ccccc3)cc2)cc1 | ? | -2% | -9% | -11% | -5% | -7%
CC(=O)N1CCN(c2ccnc3cc(Cl)ccc23)CC1 | -10% | . | 5% | 6% | 6% | .
COc1cc(NC(=O)C2CCN(S(=O)(=O)c3cccc4nonc34)CC2)cc(OC)c1 | 16µM* | 4% | -2% | -15% | 12% | -2%
SMILES | RECQ1 inh-1 | L3MBTL1 inh | BLM inh | WRN helicase inh | APE1 inh | RECQ1 inh-2 | others
CN(Cc1ccccc1)C(=O)CCNS(=O)(=O)c1ccc2c(c1)oc(=O)n2C | 35µM* | -24% | -7% | 166% | ? | ?
Clc1ccc2c(c1)-n1cc(-c3ccccc3)nc1CO2 | . | . | -6% | . | . | .
O=C1c2cc(CO)cc(O)c2C(=O)c2c(O[C@@H]3OC(CO)[C@@H](O)[C@@H](O)[C@@H]3O)cccc21 (stereo partly specified) | . | . | . | -11% | . | .
CC(=O)C(Sc1ccc2nnc(-c3ccc(C)cc3)n2n1)C(C)=O | ? | -12% | -6% | -1% | -15% | ?
Cc1csc(NC(=O)CSc2nnc(-c3ccc(S(=O)(=O)N4CCCC4)cc3)o2)n1 | -1% | 12% | 1% | -9% | 0% | . | RECQ1 inh conf=8%;RECQ1 ADP FP=11%
CCN(CCCCN1C(=O)c2ccccc2C1=O)c1ccc2c(c1)C(=O)N(C)C2=O | 28µM* | -19% | -24% | ? | ? | ?
O=C(O)CC(CC(=O)Nc1ccccc1C(=O)O)c1ccccc1 (stereo unspecified) | -3% | . | -2% | -2% | -2% | . | RECQ1 inh conf=25%;RECQ1 ADP FP=0%
CCCCn1cnc2c(=O)[nH]c(N)nc21 | . | . | . | . | . | . | RECQ1 inh conf=-3%[69.1 µM]
CN(C)Cc1ccccc1-c1nc(NCc2cccs2)c2ccccc2n1 | -4% | . | 83% | . | -2% | .
O=C(Cn1cnc2scc(-c3cccc([N+](=O)[O-])c3)c2c1=O)NCc1ccco1 | 25µM* | . | -25% | ? | ? | ?
Cc1nc2[nH]c(=S)[nH]c2c(=O)[nH]1 | . | . | . | 0% | . | .
C=CCC1(CC=C)CCCN1Cc1nc(COc2ccccc2)no1 | 40µM* | 16% | -7% | -9% | -6% | -10%
Cc1ccc(C(=O)Nc2nc(-c3cccnc3)cs2)o1 | ? | -4% | -4% | -25% | -5% | -14% | RECQ1 inh conf=12%[114 µM];RECQ1 ADP FP=-4%[91.9 µM]
O=C(Cn1ncc(Cl)c(Cl)c1=O)N1CCN(Cc2ccccc2)CC1 | 32µM* | -27% | -18% | -10% | 9% | -14%
CCCCCCCC/C=C\CCCCCCCC(=O)N[C@H](CO)Cc1ccc(O)cc1 | -20% | . | -19% | . | ? | .
Cc1sc(-n2cccc2)c(C(=O)O)c1C | ? | -14% | -11% | -24%[57.1 µM] | -4% | ?
COc1ccc(-c2cc(=O)c3cc(O)ccc3o2)cc1 | ? | -8% | 0% | -5% | 1% | -18%
O=C(CSc1nc2ccccc2c(=O)[nH]1)Nc1ccc([N+](=O)[O-])cc1 | . | 0% | . | -26% | 12% | .
O=C(CN1CCN(S(=O)(=O)c2ccc(F)cc2)CC1)c1ccc(O)c(O)c1 | 40µM* | . | 2% | -3% | 4µM* | -11%
CCCOCC(C)O (stereo unspecified) | -5% | . | . | . | 4% | .
